Structures are written as SMILES. Records with an inconclusive call do not appear. Values without a mark were called inactive. Active and inactive are the calls of the source. Unless noted, the call rests on the fitted dose curve; in most records, active means well fitted curve in the direction sought with a large enough effect in the repeat runs; inconclusive means weak or mixed curves; inactive means no such curve, though single readings can be large; an effect the other way counts as inactive or inconclusive.

For 11 molecules, Potency and outcome results are on record in PubChem BioAssay (Tox21).

Test [1] is described as follows: qHTS assay to identify small molecule agonists of the peroxisome proliferator-activated receptor delta (PPARd) signaling pathway - cell viability counter screen (AID 743211). Further: nearly all actives have a fitted effect of over 55% in size. The gist of the method: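 HEK293H PPARd-bla, 3000 cells/well; 5 h preincubation 37C/5% CO2; cpd in DMSO, 17 h 37C; B/G FRET substrate 2 h RT; CellTiter-Glo 30 min RT, luminescence.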
(In general: qHTS replaces the single test concentration by a dilution series.)

Test [2] can be described thus: qHTS assay to identify small molecule antagonists of the peroxisome proliferator-activated receptor delta (PPARd) signaling pathway - cell viability counter screen (AID 743213). Further: nearly all actives have a fitted effect of over 50% in size. Summed up: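 CellTiter-Glo was added to PPARd-bla HEK293H wells following 17 h compound treatment in the presence of 300 nM L165041. Luminescence was recorded after 30 min at room temperature.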

Test [3] is described as follows: qHTS assay to identify small molecule agonists of the farnesoid-X-receptor (FXR) signaling pathway - cell viability counter screen (AID 743218). Further: nearly all actives have a fitted effect of over 45% in size. The gist of the method: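 Viability of FXR-bla HEK 293T cells is measured by ATP-based CellTiter-Glo luminescence following 16 h compound treatment at 37 C and a prior 2 h room-temperature beta-lactamase substrate step.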

Test [4] is described as follows: qHTS assay to identify small molecule antagonists of the farnesoid-X-receptor (FXR) signaling pathway - cell viability counter screen (AID 743221; active means well fitted cell-killing curve with a large enough effect in the repeat runs, not every such curve was filed as active; further: nearly all actives have a fitted effect of over 50% in size). The gist of the method:
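Luminescence from CellTiter-Glo measures cytotoxicity in GeneBLAzer FXR-UAS-bla HEK 293T cells. Cells were exposed to compounds with 50 uM chenodeoxycholic acid (final) for 16 h at 37 C, in wells also used for the reporter readout.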

The nature of test [5]: qHTS assay to identify small molecule agonists of the vitamin D receptor (VDR) signaling pathway - cell viability counter screen (AID 743224). Further: nearly all actives have a fitted effect of over 50% in size. Further: potency means the concentration at half of the fitted maximal effect. Summed up:
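Compounds were pin-transferred onto VDR-bla cells plated 4 h earlier; following 16 h incubation at 37C, cell viability was quantified by CellTiter-Glo luminescence after 30 min at room temperature.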

Test [6] can be described thus: qHTS assay to identify small molecule agonists of the endoplasmic reticulum stress response signaling pathway (AID 1159516; active means well fitted activation curve with a large enough effect in the signal ratio in the repeat runs, not every such curve was filed as active; the % refers to the signal ratio; further: potency means the concentration at half of the fitted maximal effect). Summed up: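 Using a HeLa line with an ESRE-driven beta-lactamase gene, agonist activity was measured by FRET substrate fluorescence (460 and 530 nm emission) after cells were treated with compounds for 5 hr at 37 C and 5% CO2.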
The nature of test [7]: qHTS assay to identify small molecule agonists of the endoplasmic reticulum stress response signaling pathway - cell viability counter screen (AID 1159517; calls by dose curve;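 further: HeLa cells carrying an ER stress response element beta-lactamase reporter; series mostly up to about 61 µM; nearly all actives have a fitted effect of over 50% in size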). Summed up: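 In parallel with the ESRE reporter read, cytotoxicity was scored by CellTiter-Glo luminescence (30 min, room temperature) on HeLa ESRE-bla cells dosed for 5 hr.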
Test [8] is described as follows: qHTS assay to identify small molecule antagonists of the retinoid-related orphan receptor gamma (ROR-gamma) signaling pathway - cell viability counter screen (AID 1159520). Further: nearly all actives have a fitted effect of over 50% in size. Further: potency means the concentration at half of the fitted maximal effect. Summed up: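 Tet-on ROR gamma CHO cells were given compounds for 2 hr, then doxycycline hyclate at 1 uM final, and incubated 16 hr at 37 C. Viability was measured as ATP content by CellTiter-Glo luminescence.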

The target in test [9] is Nuclear receptor ROR-gamma (Homo sapiens) (UniProt P51449). Nature of the test: qHTS assay to identify small molecule antagonists of the retinoid-related orphan receptor gamma (ROR-gamma) signaling pathway (AID 1159521; further: nearly all actives have a fitted effect of over 50% in size; further: potency means the concentration at half of the fitted maximal effect). Summed up: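 CHO Tet-on RORγ, RORE-luc reporter. Cpd 2 h pre-incubation, then dox hyclate 1 uM final, 16 h, 37 C/5% CO2. ONE-Glo luminescence; decrease = antagonist.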

Test [10] is described as follows: qHTS assay to identify small molecule agonists of the AP-1 signaling pathway - cell viability counter screen (AID 1159525; calls by dose curve; further: nearly all actives have a fitted effect of over 55% in size). Summed up:
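Same-well cytotoxicity counter screen of the Tox21 10K library in ME-180 cells. The readout is ATP-dependent luminescence after 5 h compound treatment. Data are normalised to DMSO and tetra n-octyl ammonium bromide controls.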

Test [11] is described as follows: qHTS assay to identify small molecule agonists of the AP-1 signaling pathway (AID 1159526; calls by dose curve).
The target of test [12] is Vitamin D3 receptor (Homo sapiens) (UniProt P11473). Nature of the test: qHTS assay to identify small molecule agonists of the vitamin D receptor (VDR) signaling pathway (AID 743222; calls by dose curve). Summed up: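 Fluorescence from cleaved LiveBLAzer B/G FRET substrate served as readout. VDR-bla cells had been treated 16 h at 37C with test compounds in DMSO, following a 4 h settling period, and substrate was loaded for 2 h at RT.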

For test [13] the target is unchanged. Nature of the test: qHTS assay to identify small molecule antagonists of the vitamin D receptor (VDR) signaling pathway (AID 743223; active means well fitted inhibition curve with a large enough effect in the signal ratio in the repeat runs, not every such curve was filed as active; the % refers to the signal ratio). Summed up:
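Antagonist mode uses 1alpha,25-dihydroxyvitamin D3 at 3 nM final as stimulus. VDR-bla cells receive compounds in DMSO, incubate 16 h at 37C, then a beta-lactamase FRET substrate for 2 h at room temperature before fluorescence measurement.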

Test [14] can be described thus: qHTS assay to identify small molecule antagonists of the vitamin D receptor (VDR) signaling pathway - cell viability counter screen (AID 743225). Further: nearly all actives have a fitted effect of over 50% in size. Further: potency means the concentration at half of the fitted maximal effect. Summed up:
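Read-out: CellTiter-Glo luminescence measured 30 min after reagent addition at room temperature. Cells were VDR-bla HEK 293T exposed 16 h at 37C, 5% CO2, to compound with 3 nM final calcitriol agonist.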

The target of test [15] is Bile acid receptor (Homo sapiens) (UniProt Q96RI1). Put plainly: qHTS assay to identify small molecule antagonists of the farnesoid-X-receptor (FXR) signaling pathway (AID 743217; active means well fitted inhibition curve with a large enough effect in the signal ratio in the repeat runs, not every such curve was filed as active; the % refers to the signal ratio). Summed up: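 Screen of the Tox21 10K library in quantitative HTS format using FXR-UAS-bla HEK 293T reporter cells. Agonist chenodeoxycholic acid, 50 uM final, added with compounds; 16 h incubation at 37 °C; beta-lactamase FRET fluorescence measured.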

Test [16] has the same target. Nature of the test: qHTS assay to identify small molecule agonists of the farnesoid-X-receptor (FXR) signaling pathway (AID 743220; active means well fitted activation curve with a large enough effect in the signal ratio in the repeat runs, not every such curve was filed as active; the % refers to the signal ratio). The gist of the method: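 FXR-UAS-bla HEK 293T cells carrying a UAS-driven beta-lactamase reporter were plated for 5 h at 37C/5% CO2, then exposed to DMSO-dissolved Tox21 10K compounds for 16 h at 37C. A LiveBLAzer B/G FRET substrate was loaded for 2 h at room temperature before fluorescence reading.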

Test [17] has as its target Peroxisome proliferator-activated receptor delta (Homo sapiens) (UniProt Q03181). Nature of the test: qHTS assay to identify small molecule agonists of the peroxisome proliferator-activated receptor delta (PPARd) signaling pathway (AID 743212; calls by dose curve). The gist of the method: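 Tox21 library screened in GeneBLAzer PPARd UAS-bla HEK293H cells. After compound treatment at 37 C, a FRET-based beta-lactamase substrate was applied for 2 h and fluorescence recorded.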

Test [18] addresses Retinoic acid receptor RXR-alpha (Homo sapiens) (UniProt P19793). Nature of the test: qHTS assay to identify small molecule agonists of the RXR signaling pathway (AID 1159527; calls by dose curve; further: nearly all actives have a fitted effect of over 35% in size). Summed up: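 Read-out: beta-lactamase FRET ratio (405 nm excitation, 460 and 530 nm emission) after 2 hr substrate loading at room temperature. Cells were RXR-alpha-UAS-bla HEK 293T treated with compounds for 16 hr in 2% charcoal-stripped FBS medium.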

The target of test [19] is Peroxisome proliferator-activated receptor delta (Homo sapiens) (UniProt Q03181). Nature of the test: qHTS assay to identify small molecule antagonists of the peroxisome proliferator-activated receptor delta (PPARd) signaling pathway (AID 743215; active means well fitted inhibition curve with a large enough effect in the signal ratio in the repeat runs, not every such curve was filed as active; the % refers to the signal ratio;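 further: cells stimulated with agonist L165041 at 300 nM final during compound exposure; series mostly up to about 62 µM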). Summed up: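 Plated HEK293H PPARd-bla cells rested 5 h at 37 C and 5% CO2. Compound, then agonist L165041 at 300 nM final, was added; 17 h at 37 C followed. Substrate loading, 2 h room temperature, fluorescence measured.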
Chain of Peroxisome proliferator-activated receptor delta (Homo sapiens) (Q03181 whole entry, looked up): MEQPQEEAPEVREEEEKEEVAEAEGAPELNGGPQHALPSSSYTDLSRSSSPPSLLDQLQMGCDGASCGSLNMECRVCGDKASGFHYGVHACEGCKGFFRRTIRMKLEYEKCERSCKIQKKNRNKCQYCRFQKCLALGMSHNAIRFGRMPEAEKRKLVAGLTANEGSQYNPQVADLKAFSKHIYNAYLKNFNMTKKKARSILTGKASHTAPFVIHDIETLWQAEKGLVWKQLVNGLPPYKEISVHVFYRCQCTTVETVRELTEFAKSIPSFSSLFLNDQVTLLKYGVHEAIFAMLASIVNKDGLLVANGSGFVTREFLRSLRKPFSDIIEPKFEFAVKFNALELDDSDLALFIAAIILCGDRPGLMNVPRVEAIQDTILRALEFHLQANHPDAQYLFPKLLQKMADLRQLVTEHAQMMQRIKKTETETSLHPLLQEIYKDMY

Chain of Bile acid receptor (Homo sapiens) (Q96RI1 whole entry, looked up): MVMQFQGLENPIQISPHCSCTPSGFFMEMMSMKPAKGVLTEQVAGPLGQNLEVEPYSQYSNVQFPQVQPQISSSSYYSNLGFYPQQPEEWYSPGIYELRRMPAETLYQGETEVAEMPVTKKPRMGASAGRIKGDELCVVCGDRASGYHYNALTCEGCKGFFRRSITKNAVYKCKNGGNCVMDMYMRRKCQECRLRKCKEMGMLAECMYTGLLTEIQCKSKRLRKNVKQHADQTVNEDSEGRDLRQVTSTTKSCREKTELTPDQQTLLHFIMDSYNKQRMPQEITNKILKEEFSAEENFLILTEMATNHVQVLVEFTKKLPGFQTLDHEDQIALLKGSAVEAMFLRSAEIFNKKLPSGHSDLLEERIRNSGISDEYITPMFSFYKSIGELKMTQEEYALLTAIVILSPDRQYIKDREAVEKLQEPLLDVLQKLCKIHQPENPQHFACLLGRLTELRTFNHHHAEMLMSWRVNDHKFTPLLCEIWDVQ
Chain of Vitamin D3 receptor (Homo sapiens) (P11473 whole entry, looked up): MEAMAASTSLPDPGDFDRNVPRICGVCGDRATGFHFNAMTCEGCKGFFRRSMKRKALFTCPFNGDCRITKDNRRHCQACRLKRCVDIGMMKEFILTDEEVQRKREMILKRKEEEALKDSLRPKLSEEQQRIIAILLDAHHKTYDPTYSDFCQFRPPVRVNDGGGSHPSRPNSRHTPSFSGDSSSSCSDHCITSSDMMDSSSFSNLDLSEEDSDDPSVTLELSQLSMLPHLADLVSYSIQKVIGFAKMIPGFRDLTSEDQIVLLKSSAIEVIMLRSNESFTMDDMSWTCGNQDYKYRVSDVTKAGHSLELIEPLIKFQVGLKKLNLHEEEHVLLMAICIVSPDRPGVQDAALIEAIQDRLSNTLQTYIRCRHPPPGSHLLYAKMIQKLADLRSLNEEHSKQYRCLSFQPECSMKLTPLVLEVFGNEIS
Chain of Retinoic acid receptor RXR-alpha (Homo sapiens) (P19793 whole entry, looked up): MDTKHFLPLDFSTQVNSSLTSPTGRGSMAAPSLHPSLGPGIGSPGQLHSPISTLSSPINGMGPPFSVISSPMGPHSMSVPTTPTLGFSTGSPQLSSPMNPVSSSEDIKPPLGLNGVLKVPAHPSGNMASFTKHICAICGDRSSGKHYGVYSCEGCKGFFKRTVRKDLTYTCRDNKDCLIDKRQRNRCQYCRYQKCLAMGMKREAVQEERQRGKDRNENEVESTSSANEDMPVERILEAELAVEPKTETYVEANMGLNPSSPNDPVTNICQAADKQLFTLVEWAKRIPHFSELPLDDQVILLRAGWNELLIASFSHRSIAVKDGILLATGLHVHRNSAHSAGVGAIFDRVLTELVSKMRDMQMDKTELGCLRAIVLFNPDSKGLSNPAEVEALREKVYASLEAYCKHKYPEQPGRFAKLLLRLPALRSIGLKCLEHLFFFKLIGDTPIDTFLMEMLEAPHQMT

`NC1CCN(c2nc3c(cc2F)c(=O)c(C(=O)O)cn3-c2ccc(F)cc2F)C1` (configuration not stated): the Potency result in [1], in [2], in test [3], in [4], in test [5] and in [6] was “inactive” throughout. For the same molecule, the Potency entry in [8], in [9], in test [10] and in [11] was “inactive” in each case. Further, in test [7], the outcome was inactive.

Regarding `CCCCCOC(=O)COc1cc(N2C(=O)C3=C(CCCC3)C2=O)c(F)cc1Cl`, the Potency result in test [1], in test [2], in test [4], in test [13], in [5] and in test [14] was “inactive” throughout. Moreover, the Potency entry in [6], in test [8], in test [9], in [10] and in test [11] was “inactive” each time. Moreover, the molecule was called inactive in test [12] and in [7].

Consider `Cc1ccc(C(=O)C(C)CN2CCCCC2)cc1` (configuration not stated), for which the Potency entry in test [1], in test [2], in test [3], in [4], in [13] and in test [5] was “inactive” each time. In addition, the Potency entry in test [14], in test [8], in [9], in test [10] and in test [11] was “inactive” throughout. The molecule was classed as inactive in test [15], in test [16], in test [12] and in test [7].

Take `CC(C)(C)c1cc(O)c(C(C)(C)C)cc1O`: the molecule was called inactive in [17], in test [12] and in test [7]. Further, the Potency entry in [2], in test [3], in [4], in test [13], in test [5] and in test [10] was “inactive” throughout. Moreover, the Potency entry in test [11] was “inactive”. Further, the results for the Potency in test [6], in test [8] and in test [9] were 5.49 µM (active), 48.6 µM (active) and 15.4 µM (active), respectively.

In the case of `CC(=O)/C(C)=C/C1C(C)=CCCC1(C)C` (configuration not stated), the Potency result in test [1], in test [2], in test [3], in test [4], in test [5] and in [14] was “inactive” each time. The Potency entry in test [6], in test [9], in test [10] and in test [11] was “inactive” each time. Further, the result in test [17] and in test [7] was inactive.

As to `ClC(Cl)(Cl)c1ccc(C(Cl)(Cl)Cl)cc1`, the Potency result in [1], in test [2], in test [3], in [4], in test [13] and in [5] was “inactive” throughout. In addition, the Potency result in test [14], in test [8], in test [9] and in test [10] was “inactive” throughout. In addition, the outcome in test [12] and in test [7] was inactive.

Turning to `O=c1c2ccccc2nnn1CCl`, the Potency entry in test [1], in test [2], in [3], in [4], in test [13] and in [14] was “inactive” in each case. In addition, the Potency entry in test [8], in test [9], in test [11] and in test [18] was “inactive” in each case. In addition, the molecule was called inactive in [17], in test [12] and in test [7].

`CCOc1cc(OCC)c(C(=O)CCC(=O)O)cc1OCC`: the Potency entry in test [1], in [2], in [3], in [4], in test [5] and in test [6] was “inactive” in each case. In addition, the Potency entry in [9], in test [10] and in [11] was “inactive” throughout. The molecule was classed as inactive in [19] and in [7].

As for `CCCCCCOC(=O)CCC`, the Potency result in test [1], in [2], in [3], in [4], in [5] and in test [14] was “inactive” in each case. Besides, the Potency result in test [6], in test [8], in [9], in [10] and in test [18] was “inactive” each time. Moreover, the call in test [17], in [19], in test [16], in [12] and in test [7] was inactive.

Take `Nc1nc(N)c2nc(CNc3ccc(C(=O)N[C@@H](CCC(=O)O)C(=O)O)cc3)cnc2n1`: the Potency in test [5] was 0.0288 µM (active); in test [14] it was 0.0288 µM (active); in test [6], 51.3 µM (active). The outcome in [7] was inactive. Further, the Potency result in [8], in test [9], in [10] and in test [11] was “inactive” in each case.

As for `c1ccc(-c2nc[nH]c2-c2ccccc2)cc1`, the Potency result in [1], in test [2], in test [3], in test [13], in [5] and in test [14] was “inactive” each time. Moreover, the Potency entry in test [8], in test [9], in [10] and in test [11] was “inactive” each time. The molecule was classed as inactive in test [17], in test [19] and in test [7].
